Assay [1] in a line: qHTS assay to identify small molecule agonists of the androgen receptor (AR) signaling pathway in the presence of an antagonist - cell viability counter screen (AID 1259379). Note: nearly all actives have a fitted effect of over 25% in size. Note: potency is the fitted concentration of half-maximal effect. The method in brief: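 Counter screen for cell viability run in parallel with the AR agonist-mode luciferase assay. MDA-kb2 cells were co-treated with nilutamide (3.0uM final) and compounds, then incubated 16 hr at 37C, and CellTiter-Fluor fluorescence was measured.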

The nature of assay [2]: qHTS assay to identify small molecule agonists of the estrogen receptor beta (ER-beta) signaling pathway - cell viability counter screen (AID 1259380). Note: nearly all actives have a fitted effect of over 30% in size. Note: potency is the fitted concentration of half-maximal effect. The procedure, abridged: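 In this qHTS counter screen, HEK293T cells carrying an ER-beta/UAS beta-lactamase reporter, grown in 2% charcoal-stripped FBS, received compound for 16 hr; ATP-based CellTiter-Glo luminescence was then read after 30 min at room temperature.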
In general terms: In qHTS, concentration-response curves come from the screen itself.

Assay [3] can be described thus: qHTS assay to identify small molecule antagonists of the estrogen receptor beta (ER-beta) signaling pathway - cell viability counter screen (AID 1259382). Note: nearly all actives have a fitted effect of over 55% in size. Note: potency is the fitted concentration of half-maximal effect. The method in brief:
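HEK293T ER-beta-UAS-bla, 2% charcoal-stripped FBS; compounds + 1nM E2 16 hr 37C; CellTiter-Glo luminescence, 30 min RT.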

A short description of assay [4]: qHTS assay to identify small molecule agonists or antagonists of the thyroid stimulating hormone receptor (TSHR) signaling pathway - wild type cell line counter screen (AID 1259384; calls by dose curve). The procedure, abridged: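 Wild-type Hek293 cells, 800/well, 18 h at 37C, then compound with Ro20-1724 for 30 min RT. cAMP by HTRF (cAMP-d2/anti-cAMP cryptate), 1 h RT, fluorescence read. 15 concentrations, triplicates.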

The nature of assay [5]: qHTS assay to identify small molecule agonists of the estrogen receptor alpha (ER-alpha) signaling pathway in the presence of an antagonist - cell viability counter screen (AID 1259386).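 Note: cells exposed to compounds for 22 h at 37 °C before the viability read; nearly all actives have a fitted effect of over 30% in size.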 Note: potency is the fitted concentration of half-maximal effect. The method in brief: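 Steps: 5-day stripped-FBS culture; seed and incubate 24hr; add ICI-182,780 (10.0nM final); pin 15-point compound titration; incubate 22hr at 37C; add CellTiter-Fluor at 21hr; read fluorescence.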

For assay [6], the target named is Progesterone receptor (Homo sapiens) (UniProt P06401). Briefly: qHTS assay to identify small molecule agonists of the progesterone receptor (PR) signaling pathway (AID 1346784; calls by dose curve; note: nearly all actives have a fitted effect of over 30% in size). The procedure, abridged:
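PR-UAS-bla HEK 293T cells (beta-lactamase reporter under UAS) in 2% charcoal-stripped FBS, dosed with 23 nL compound after 6 hr, incubated 16hr at 37C. LiveBLAzer B/G FRET substrate added, fluorescence read after 2 hours.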

For assay [7] the target is unchanged. As to the kind of experiment: qHTS assay to identify small molecule antagonists of the progesterone receptor (PR) signaling pathway (AID 1346795; active = well fitted inhibition curve with a large enough effect in the signal ratio in the repeat runs, not every such curve was filed as active; the % refers to the signal ratio; note: potency is the fitted concentration of half-maximal effect). The method in brief:
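PR-UAS-bla HEK293T cells with beta-lactamase reporter under UAS control, in 2% charcoal-stripped FBS, treated with compounds plus 1 nM promegestone (R5020, final) for 16 hr at 37C. Read-out: FRET beta-lactamase substrate fluorescence after 2 hr at room temperature.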

Assay [8] in a line: qHTS assay to identify small molecule antagonists of the progesterone receptor (PR) signaling pathway - cell viability counter screen (AID 1346798). Note: nearly all actives have a fitted effect of over 50% in size. Note: potency is the fitted concentration of half-maximal effect. The method in brief: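 PR-UAS-bla HEK293T cells, 3,000/well in 2% charcoal-stripped FBS medium, dosed with compounds plus R5020 agonist and incubated 16 h at 37C. Viability then measured in the same wells by CellTiter-Glo luminescence after 30 min at RT.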

Assay [9] is described as follows: qHTS assay to identify small molecule agonists of the progesterone receptor (PR) signaling pathway - cell viability counter screen (AID 1346799; calls by dose curve; note: nearly all actives have a fitted effect of over 45% in size). The procedure, abridged:
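Counter screen in the PR-UAS-bla HEK293T wells (2% charcoal-stripped FBS, 16 h compound exposure at 37 C) after the bla read. CellTiter-Glo added, 30 min at room temperature, luminescence read as cell viability.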

Assay [10] in a line: qHTS assay to identify small molecule antagonists of the TGF-beta/Smad signaling pathway - cell viability counter screen (AID 1346824). Note: nearly all actives have a fitted effect of over 50% in size. Note: potency is the fitted concentration of half-maximal effect. The method in brief: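 SBE-bla HEK 293T cells, incubated overnight, then compound plus 0.25 ng/mL TGF-beta1 (stock added) for 5 hr at 37 C. Viability was read in the same wells by CellTiter-Glo luminescence after 30 min at room temperature.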

Assay [11] in a line: qHTS assay to identify small molecule agonists of the TGF-beta/Smad signaling pathway - cell viability counter screen (AID 1346829). Note: nearly all actives have a fitted effect of over 45% in size. Note: potency is the fitted concentration of half-maximal effect. The method in brief: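 Cytotoxicity counter screen: CellTiter-Glo luminescence (30 min, room temperature) measured in the SBE-bla HEK 293T reporter wells after 5 hr compound treatment at 37 C and the 2 hr substrate step.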
Assay [12] can be described thus: qHTS assay to identify small molecule agonists of the TGF-beta/Smad signaling pathway (AID 1346859; active = well fitted activation curve with a large enough effect in the signal ratio in the repeat runs, not every such curve was filed as active; the % refers to the signal ratio; note: series mostly up to about 77 µM). The method in brief: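 SBE-bla HEK293T cells plated overnight, then compound exposure for 5 h at 37 C. Beta-lactamase reporter read with LiveBLAzer B/G FRET substrate after 2 h at room temperature, fluorescence at 405 nm excitation, 460/530 nm emission.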
In assay [13] the target is Thyrotropin-releasing hormone receptor (Homo sapiens) (UniProt P34981). As to the kind of experiment: qHTS assay to identify small molecule antagonists of the thyrotropin-releasing hormone receptor (TRHR) signaling pathway (AID 1346877; active = well fitted inhibition curve with a large enough effect in the repeat runs, not every such curve was filed as active; note: series mostly up to about 51 µM). The method in brief: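 Human TRHR in HEK293 cells; inhibition of the intracellular calcium rise triggered by 1 nM TRH was followed by fluorescence over 3 min. Compounds were run at 15 concentrations, three replicates each.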
Sequence of Thyrotropin-releasing hormone receptor (Homo sapiens) (P34981 whole entry, looked up): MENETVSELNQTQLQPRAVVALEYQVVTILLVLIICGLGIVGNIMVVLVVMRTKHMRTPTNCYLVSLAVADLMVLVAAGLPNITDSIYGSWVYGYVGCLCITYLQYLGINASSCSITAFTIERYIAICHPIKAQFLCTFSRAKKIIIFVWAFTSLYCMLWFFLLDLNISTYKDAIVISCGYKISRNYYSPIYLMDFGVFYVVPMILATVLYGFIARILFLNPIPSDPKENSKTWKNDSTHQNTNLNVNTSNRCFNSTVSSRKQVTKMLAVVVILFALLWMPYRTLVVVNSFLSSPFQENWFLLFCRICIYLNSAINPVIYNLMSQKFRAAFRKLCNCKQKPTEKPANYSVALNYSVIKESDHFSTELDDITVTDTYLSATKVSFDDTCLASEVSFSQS

The target is the same in assay [14]. Briefly: qHTS assay to identify small molecule agonists of the thyrotropin-releasing hormone receptor (TRHR) signaling pathway (AID 1346891; calls by dose curve; note: series mostly up to about 58 µM). The method in brief:
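HEK293 cells expressing TRHR plated 18 h at 37 C/5% CO2, calcium dye-loaded 2 h at 37 C, then compound added (agonist mode); kinetic calcium fluorescence read 3 min at 1 s intervals; 15 concentrations in triplicate.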

A short description of assay [15]: Human pregnane X receptor (PXR) small molecule agonists, qHTS cell viability counter screen (AID 1346977). Note: nearly all actives have a fitted effect of over 50% in size. Note: potency is the fitted concentration of half-maximal effect. The method in brief: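 PXR-Luc HepG2 cells (2,000/well, 5% charcoal-stripped FBS) preincubated 5 hr, then exposed to compounds 24 hr at 37 C. Viability read in the same wells by CellTiter-Fluor fluorescence, reagent added at 23 hr, 1 hr incubation.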
In assay [16] the target is Estrogen receptor (Homo sapiens) (UniProt P03372). As to the kind of experiment: qHTS assay to identify small molecule agonists of the estrogen receptor alpha (ER-alpha) signaling pathway in the presence of an antagonist (AID 1259383; calls by dose curve; note: top concentration of the series differs between compounds; nearly all actives have a fitted effect of over 15% in size). The method in brief: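 ER-alpha agonism measured under antagonist challenge: 10.0nM ICI-182,780 (final) plus compound, 15 concentrations, 22hr, VM7Luc4E2 ERE-luciferase cells. Read by luminescence.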
Sequence of Estrogen receptor (Homo sapiens) (P03372 whole entry, looked up): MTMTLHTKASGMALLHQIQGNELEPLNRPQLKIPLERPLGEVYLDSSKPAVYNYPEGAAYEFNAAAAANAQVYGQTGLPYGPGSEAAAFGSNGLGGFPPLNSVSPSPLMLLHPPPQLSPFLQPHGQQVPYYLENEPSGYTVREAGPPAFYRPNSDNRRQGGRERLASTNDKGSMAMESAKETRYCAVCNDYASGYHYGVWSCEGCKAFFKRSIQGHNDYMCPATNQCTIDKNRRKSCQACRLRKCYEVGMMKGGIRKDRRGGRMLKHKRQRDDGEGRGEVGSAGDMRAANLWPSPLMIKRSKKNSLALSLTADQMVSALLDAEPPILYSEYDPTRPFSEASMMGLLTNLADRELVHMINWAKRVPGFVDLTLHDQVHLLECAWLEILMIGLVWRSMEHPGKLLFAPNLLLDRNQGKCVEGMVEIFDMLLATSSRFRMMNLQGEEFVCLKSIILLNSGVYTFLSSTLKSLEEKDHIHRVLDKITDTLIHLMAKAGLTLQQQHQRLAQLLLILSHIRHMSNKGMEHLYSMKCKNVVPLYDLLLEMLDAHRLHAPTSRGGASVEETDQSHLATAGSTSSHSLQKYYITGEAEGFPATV

Assay [17] concerns the target Thyrotropin receptor (Homo sapiens) (UniProt P16473). Briefly: qHTS assay to identify small molecule antagonists of the thyroid stimulating hormone receptor (TSHR) signaling pathway (AID 1259385; calls by dose curve; note: nearly all actives have a fitted effect of over 20% in size). The procedure, abridged:
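TSHR-HEK293 cells (800/well) plated 18 h, then compounds with Ro20-1724 and TSH at 1.5 ng/mL final, 30 min at room temperature. cAMP quantified by HTRF (cAMP-d2/anti-cAMP-cryptate, 1 h); 15 concentrations in triplicate.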

The values below come from PubChem BioAssay (Tox21).

“And” between values parts separate entries of the source, which are not always exact repeats. Equal values may be shown once. Records with an inconclusive call do not appear. More than one record can exist for a structure, and the calls need not agree. The source made the active and inactive calls. Unless noted, calls come from the whole dose curve; as a rule, active = well fitted curve in the direction sought with a large enough effect in the repeat runs; inconclusive = weak or mixed curves; inactive = no such curve, though single readings can be large; an effect the other way counts as inactive or inconclusive.

Sequence of Progesterone receptor (Homo sapiens) (P06401 whole entry, looked up): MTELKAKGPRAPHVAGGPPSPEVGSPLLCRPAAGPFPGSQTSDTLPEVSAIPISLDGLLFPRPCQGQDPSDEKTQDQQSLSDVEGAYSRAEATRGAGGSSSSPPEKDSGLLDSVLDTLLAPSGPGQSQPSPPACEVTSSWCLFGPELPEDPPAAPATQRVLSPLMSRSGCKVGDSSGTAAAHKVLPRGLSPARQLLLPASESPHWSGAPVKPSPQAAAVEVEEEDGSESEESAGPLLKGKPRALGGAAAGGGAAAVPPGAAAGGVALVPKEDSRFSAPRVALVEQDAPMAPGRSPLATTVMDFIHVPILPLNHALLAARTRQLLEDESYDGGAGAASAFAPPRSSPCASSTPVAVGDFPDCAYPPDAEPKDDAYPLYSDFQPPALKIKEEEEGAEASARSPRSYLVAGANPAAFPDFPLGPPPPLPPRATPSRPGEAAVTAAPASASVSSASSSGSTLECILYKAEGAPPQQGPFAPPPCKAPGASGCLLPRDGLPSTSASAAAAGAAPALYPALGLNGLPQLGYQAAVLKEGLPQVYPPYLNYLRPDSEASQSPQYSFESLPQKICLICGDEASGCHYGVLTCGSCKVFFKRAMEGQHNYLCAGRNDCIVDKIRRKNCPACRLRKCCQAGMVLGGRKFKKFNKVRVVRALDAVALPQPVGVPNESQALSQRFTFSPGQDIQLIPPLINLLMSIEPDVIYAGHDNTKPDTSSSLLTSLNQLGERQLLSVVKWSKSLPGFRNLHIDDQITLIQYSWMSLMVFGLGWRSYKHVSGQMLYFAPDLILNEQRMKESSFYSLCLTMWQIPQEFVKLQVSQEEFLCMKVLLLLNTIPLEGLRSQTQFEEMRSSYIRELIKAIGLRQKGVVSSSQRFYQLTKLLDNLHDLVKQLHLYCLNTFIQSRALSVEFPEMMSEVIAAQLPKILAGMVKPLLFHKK
Sequence of Thyrotropin receptor (Homo sapiens) (P16473 whole entry, looked up): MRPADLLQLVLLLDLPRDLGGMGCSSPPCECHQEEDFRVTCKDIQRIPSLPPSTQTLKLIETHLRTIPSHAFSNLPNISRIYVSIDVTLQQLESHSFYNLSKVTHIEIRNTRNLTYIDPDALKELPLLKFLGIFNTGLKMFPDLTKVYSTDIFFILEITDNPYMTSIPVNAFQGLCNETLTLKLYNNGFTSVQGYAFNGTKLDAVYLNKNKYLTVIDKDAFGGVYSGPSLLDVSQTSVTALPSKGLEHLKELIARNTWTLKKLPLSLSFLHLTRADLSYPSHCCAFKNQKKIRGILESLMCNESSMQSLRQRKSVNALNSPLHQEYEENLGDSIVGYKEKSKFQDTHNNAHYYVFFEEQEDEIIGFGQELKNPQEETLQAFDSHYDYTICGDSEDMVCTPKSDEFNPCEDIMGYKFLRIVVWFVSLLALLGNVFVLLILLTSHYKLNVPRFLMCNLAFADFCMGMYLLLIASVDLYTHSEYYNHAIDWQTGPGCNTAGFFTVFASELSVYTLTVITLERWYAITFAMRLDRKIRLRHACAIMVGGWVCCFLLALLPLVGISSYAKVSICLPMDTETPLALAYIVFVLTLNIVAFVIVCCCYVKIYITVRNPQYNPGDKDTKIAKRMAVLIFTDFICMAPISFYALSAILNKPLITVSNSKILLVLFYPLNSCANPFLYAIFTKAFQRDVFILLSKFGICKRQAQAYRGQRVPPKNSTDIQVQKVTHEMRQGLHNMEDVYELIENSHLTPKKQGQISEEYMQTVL

Turning to `O=CCc1ccccc1`, the Potency entry in [1], in [2], in assay [3], in [5], in assay [6] and in assay [7] was “inactive” each time. The Potency result in [8], in [9], in assay [10], in assay [11], in assay [13] and in assay [14] was “inactive” throughout. In addition, the Potency entry in assay [15] is “inactive”. The compound was called inactive in assay [4] and in assay [12].
For `O=C(c1ccccc1)c1ccc(O)cc1O`, the Potency result in assay [1], in assay [2], in assay [5], in assay [6], in assay [10] and in assay [11] was “inactive” throughout. Also, the Potency entry in assay [13], in [14] and in assay [15] was “inactive” throughout. The Potency is 62.3 µM (active) and inactive in assay [3]; 15.7 µM (active) and 19.3 µM (active) in [7]; 49.5 µM (active) in assay [8]. For the same compound, the compound was called inactive in [4] and in [12].
Regarding `CC(=O)Oc1ccccc1C(=O)Nc1ncc([N+](=O)[O-])s1`, the Potency in assay [1] is 22.1 µM (active) and 13.3 µM (active); in assay [2], 12.4 µM (active) and 7.5 µM (active); in [3], 22.1 µM (active); in assay [5], 24.8 µM (active) and 23.7 µM (active); in [10] it was 14.1 µM (active) and 8.49 µM (active); in assay [11], 11.2 µM (active). In assay [15], the Potency was 12.4 µM (active) and 16.8 µM (active). For the same compound, the Potency entry in assay [16], in assay [6], in assay [13] and in [14] was “inactive” throughout. Also, the compound was called inactive in assay [4].
Regarding `CC(C)Oc1ccc2c(=O)c(-c3ccccc3)coc2c1`, the Potency entry in assay [3], in assay [17], in assay [5], in [6], in assay [7] and in assay [10] was “inactive” each time. In addition, the Potency result in [11] and in assay [15] was “inactive” each time. The outcome in assay [4] and in [12] was inactive.
Consider `Cc1ccc(C(=O)c2cc(O)c(O)c([N+](=O)[O-])c2)cc1`, for which the Potency in assay [1] is 54.5 µM (active) and 29.8 µM (active); in assay [5], 27.3 µM (active) and 29.8 µM (active); in assay [7], 23.7 µM (active); in assay [15], 21.7 µM (active). For the same compound, the Potency entry in assay [2], in [3], in assay [17], in assay [6], in assay [8] and in assay [10] was “inactive” throughout. Also, the Potency entry in assay [11], in [13] and in assay [14] was “inactive” each time. Further, in assay [4], the result was inactive.
On to `c1cc(N(CC2CO2)CC2CO2)ccc1OCC1CO1` (configuration not stated), for which the Potency entry in [2], in assay [3], in assay [17], in assay [6], in assay [10] and in [11] was “inactive” in each case. Besides, the Potency entry in assay [13] and in assay [14] was “inactive” each time. Also, the compound was called inactive in [4] and in assay [12]. For the same compound, the Potency in assay [5] was 54.5 µM (active); in assay [7], 48.6 µM (active); in [15], 61.1 µM (active).
Turning to `CC(C)=CCC/C(C)=C\CO`, the Potency entry in assay [1], in [2], in assay [3], in assay [17], in assay [5] and in assay [6] was “inactive” throughout. Moreover, the Potency result in assay [7], in [8], in [10], in assay [11] and in assay [15] was “inactive” throughout. For the same compound, the outcome in assay [4] and in assay [12] was inactive.
For the compound `O=S(=O)(O)c1ccc(O)cc1`, the Potency entry in assay [1], in assay [2], in assay [3], in assay [16], in assay [17] and in assay [5] was “inactive” throughout. Moreover, the Potency entry in [6], in assay [7], in assay [8], in assay [9], in assay [10] and in assay [11] was “inactive” each time. Also, the Potency entry in assay [15] is “inactive”. The outcome in assay [4] and in [12] was inactive.
Take `COc1ccc(C(=O)CC(=O)c2ccc(C(C)(C)C)cc2)cc1`: the Potency in [1] is 58.7 µM (active) and inactive. Besides, the Potency entry in assay [2], in [3], in assay [5], in assay [6], in assay [7] and in assay [8] was “inactive” throughout. The Potency entry in [9], in assay [10], in assay [11], in assay [13], in [14] and in assay [15] was “inactive” throughout. The outcome in [4] and in assay [12] was inactive.
`COC(=O)CCC(=O)OC`: the Potency entry in assay [1], in assay [2], in [3], in assay [16], in assay [17] and in assay [5] was “inactive” in each case. Further, the Potency result in [6], in assay [8], in assay [10], in assay [11], in [13] and in assay [14] was “inactive” in each case. Moreover, the Potency entry in assay [15] was “inactive”. Also, the outcome in [4] and in [12] was inactive.
Take `CC(C)(C)NC(=O)[C@H]1CC[C@H]2[C@@H]3CC[C@H]4NC(=O)C=C[C@]4(C)[C@H]3CC[C@]12C`: the Potency entry in [1], in assay [3], in assay [5], in assay [6], in assay [8] and in assay [10] was “inactive” in each case. For the same compound, the Potency entry in assay [11], in assay [13], in assay [14] and in [15] was “inactive” each time. The call in [12] was inactive.
For the compound `CCCc1c(OCCCCc2nn[nH]n2)ccc(C(C)=O)c1O`, the Potency entry in assay [1], in assay [3], in [16], in assay [5], in [6] and in assay [8] was “inactive” throughout. For the same compound, the Potency entry in assay [9], in assay [10], in assay [11], in [13], in assay [14] and in assay [15] was “inactive” each time. For the same compound, the Potency in assay [2] is 68.6 µM (active). Further, the outcome in [4] was inactive.
In the case of `CCCC(=O)O`, the Potency entry in assay [1], in assay [2], in [3], in assay [5], in assay [6] and in [7] was “inactive” throughout. Also, the Potency entry in assay [8], in [9], in assay [10], in assay [11], in [13] and in assay [14] was “inactive” each time. Also, in assay [15], the Potency entry was “inactive”. Moreover, the result in [4] and in assay [12] was inactive.
Take `C=C(C)C1CC=C(C)CC1` (configuration not stated): the Potency result in [1], in assay [2], in [3], in assay [5], in assay [6] and in assay [7] was “inactive” throughout. The Potency entry in assay [8], in assay [10], in assay [11] and in [15] was “inactive” in each case. Also, the compound was classed as inactive in [12].
